# Hsp90 Hop PPI: changes Hsp90-Hop TPR2A binding signal, up or down. Potency, µM (doses to about 57 µM), without a hit: at the top dose activity change, negative = inhibition. 0.44% of 71,000 active. AID 595. AlphaScreen TPR2A-His6 binding biotin-Hsp90 C-terminal peptide; active = well fitted curve in either direction with a large enough effect; inconclusive = small, poorly fitted or top-dose-only effect, or another doubt; also: potency is read from the fitted curve at half-maximal effect; % is scaled to controls: 0 for no effect and ±100 for the full control effect
# p53ts 32C kill: p53ts cell cytotoxicity, permissive temperature. H1299-p53A138V at 32C, ATP luminescence viability, 24 h. Potency, µM (series often up to 46.1 µM), without a hit: at the top dose activity change, negative = cytotoxicity, hits mostly cytotoxic. 0.93% of 130,000 active. AID 924;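 also: potency is read from the fitted curve at half-maximal effect; 0% = DMSO and -100% = full killing by reference compound; nearly all actives have a fitted effect of over 55% in size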
#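 Viability by ATPlite luminescence after 24 h compound treatment (up to 46 uM) at the permissive 32C. Cells are H1299 carrying p53 A138V. Scale runs from DMSO basal to 100 uM tamoxifen as full kill; AC50 from Hill fits.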
# IkB signaling: suppresses IkB signaling in ABC-DLBCL reporter cells; ABC-DLBCL IkBa-CBG/CBR dual luciferase ratio, 4 h; response scale: scaled: untreated 0%, proteasome inhibitor 100%; Potency, µM (titrated, usually from 57.1 µM), for inactives: at the top dose IkBa stabilization activation; 0.04% of 110,000 active; AID 445; active = well fitted curve in the direction sought with a large enough effect in the signal ratio, not every such curve was filed as active; inconclusive = small, poorly fitted or top-dose-only effect, or a change in a side signal; the % refers to the signal ratio;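 also: potency is read from the fitted curve at half-maximal effect; the direction sought is a rising ratio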
#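 In this assay, an IκBα–CBG68 fusion accumulates when IKK-driven degradation is blocked; native CBR normalizes for cell number. OCI-Ly3 cells were treated 4 h with compound and doxycycline, then green and red light read after Chroma-Glo addition.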
# p53ts 39C tox: cytotoxicity in p53ts cells at nonpermissive temperature. H1299-p53A138V viability at 39C, ATP luminescence, 24 h. 1.5% of 130,000 active. Potency, µM (series often up to 46.1 µM), inactives show at the highest dose activity change, negative = cell killing, most hits filed as cytotoxic; also: potency is read from the fitted curve at half-maximal effect; % is scaled to controls: 0 for no effect and ±100 for the full control effect; nearly all actives have a fitted effect of over 55% in size
# FLuc inh: blocks Photinus pyralis firefly luciferase activity. P08659. purified firefly luciferase, luminescence, 8 min. Potency, µM (titrated, usually from 57.1 µM), without a hit: at the highest dose activity change, negative = inhibition, hits mostly inhibitors. 2.2% of 72,000 active; also: potency is read from the fitted curve at half-maximal effect; % is scaled to controls: 0 for no effect and ±100 for the full control effect; nearly all actives have a fitted effect of over 40% in size
# Target sequence (P08659 whole entry, looked up): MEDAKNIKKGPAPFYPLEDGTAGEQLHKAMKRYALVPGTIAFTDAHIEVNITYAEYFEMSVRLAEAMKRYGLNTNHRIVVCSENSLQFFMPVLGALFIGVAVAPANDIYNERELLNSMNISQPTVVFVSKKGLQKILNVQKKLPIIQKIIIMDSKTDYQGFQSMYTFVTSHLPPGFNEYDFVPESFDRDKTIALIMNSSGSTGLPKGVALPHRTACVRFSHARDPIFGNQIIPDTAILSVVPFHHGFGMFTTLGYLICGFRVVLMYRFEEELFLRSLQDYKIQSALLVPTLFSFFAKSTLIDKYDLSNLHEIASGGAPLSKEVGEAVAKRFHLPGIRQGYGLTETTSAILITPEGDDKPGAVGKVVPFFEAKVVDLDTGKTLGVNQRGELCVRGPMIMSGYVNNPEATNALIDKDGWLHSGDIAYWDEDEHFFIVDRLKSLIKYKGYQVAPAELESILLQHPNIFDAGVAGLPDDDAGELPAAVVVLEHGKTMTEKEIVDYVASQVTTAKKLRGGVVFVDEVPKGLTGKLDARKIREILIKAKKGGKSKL
#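 Firefly luciferase (PKLight detection mix) with 10 uM ATP in pH 7.2 imidazole buffer (KCl, MgCl2, Tween 20, BSA). Compounds tested across a concentration series (qHTS). Luminescence read after 8 min at ambient temperature.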
# IMPase inh: cell-permeable inhibitors of inositol monophosphatase (IMPase) | P97697 | CHO-M1 cells, IP1 accumulation, HTRF TR-FRET ratio | inhibition (IP1 accumulation), % at 46.1 µM | 120,000 tested, under 10 active | AID 901; active = well fitted curve in the direction sought with a large enough effect in the signal ratio, not every such curve was filed as active; inconclusive = small, poorly fitted or top-dose-only effect, or a change in a side signal; inactive = no such curve, though single readings can be large or run the other way; the % refers to the signal ratio;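 also: cells stimulated with carbachol in lithium chloride buffer; plate controls were DMSO basal wells for no effect and reference inhibitor wells for full effect; higher means more IMPase inhibition seen as more IP1 and lower FRET ratio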
# Target sequence (P97697 whole entry, looked up): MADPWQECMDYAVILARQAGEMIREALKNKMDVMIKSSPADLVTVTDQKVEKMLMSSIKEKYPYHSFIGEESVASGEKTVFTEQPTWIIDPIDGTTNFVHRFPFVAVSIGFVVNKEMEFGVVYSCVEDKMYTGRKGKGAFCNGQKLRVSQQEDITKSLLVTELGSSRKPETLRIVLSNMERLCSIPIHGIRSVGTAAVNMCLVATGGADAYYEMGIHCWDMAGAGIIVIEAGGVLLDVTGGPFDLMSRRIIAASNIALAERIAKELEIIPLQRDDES
#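 CHO-M1, 2000 cells/well, cultured 16–30 h; cpd up to 46 uM; carbachol (50 uM solution, stimulation buffer w/ 50 mM LiCl, pH 7.4), 30 min 37C; IP-One TR-FRET, 10 min RT; Ex 320/Em 665, 620; Hill-fit AC50.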
# The depositor's hits bear a star; u = inconclusive; x = no result given; ! = a repeat was not active; [ ] = remark or other dose. Many of the other results were omitted from the sample, so hits are more common in it than they were. Unless noted, calls follow the shape of the dose curve; as a rule, active = well fitted curve in the direction sought with a large enough effect; inconclusive = small, poorly fitted or top-dose-only effect, or another doubt; inactive = no such curve, though single readings can be large; an effect the other way counts as inactive or inconclusive.
SMILES,Hsp90 Hop PPI,p53ts 32C kill,IkB signaling,p53ts 39C tox,FLuc inh,IMPase inh
O=C(Nc1nnc(-c2ccccc2Cl)o1)c1ccco1,-18.1%,12.6µM*,u,10µM*,12.6µM*,2.6
COc1ccccc1CNC(=O)CSc1nc(=O)[nH]c2c1CCCC2,x,-8.5%,u,-2.8%,x,x
CC(C)(C)N1C(=O)c2ccc(C(=O)Nc3nccs3)cc2C1=O,-6.8%,u,1.5%,-28.9%,5.01µM*,-3.7
CCCN(CCC)CC(O)Cn1cc(/C=C/C(=O)c2cccs2)c2ccccc21 (stereo not given),x,x,x,x,x,9.0
CCCN(CCC)CC(O)Cn1cc(/C=C/C(=O)c2ccc(OC)cc2)c2ccccc21 (stereo not given),x,u,u,10µM*,x,x
Cn1c(=O)c2c(nc(NC3CCCCC3)n2Cc2ccccc2)n(C)c1=O,-5.5%,5.01µM*,u,26.1%,-0.3%,-14.8
Cc1nnc(SCC(=O)NCc2cccc(F)c2)c2nn(-c3ccccc3)c(C)c12,x,19.0%,-2.8%,4.7%,x,x
CCOc1ccc(/C=C/c2nc(C#N)c(N3CCN(c4ccc(OC)cc4)CC3)o2)cc1,x,5.4%,-0.2%,-11.7%,x,x
CCN(CC)CCOC(=O)c1ccc(NC(=O)COc2cc(=O)n(CC)c3ccccc23)cc1,0.1%,-10.2%,2.5%,-17.9%,1.7%,7.9
CCc1ccc2oc(-c3cc(N)ccc3Cl)nc2c1,3.4%,u,u,10µM*,2.51µM*,-10.3
COc1ccc(C(=O)Nc2nnc(SCc3cc(=O)n4cc(Cl)ccc4n3)s2)cc1,x,-8.5%,u,10.0%,x,x
COc1ccc(N(CC(C)C)S(=O)(=O)c2nnc(NC(=O)c3cccs3)s2)cc1,x,-10.3%,u,-24.4%,x,x
O=C(CSc1nc2ccccc2[nH]1)Nc1ccc2c(c1)OCCO2,0.6%,-27.0%,u,u,25.1µM*,-5.5
c1ccc(-c2nn3c(-c4ccncc4)nnc3s2)nc1,u,7.3%,-2.1%,11.0%,-13.2%,x
O=C(Nc1nc2ccc(Cl)cc2s1)c1ccc(Br)o1,-1.6%[11 µM],-12.0%,u,-5.3%,12.6µM*,-2.5
COc1cccc(C2=CC(c3ccccc3F)n3c(nc4ccccc43)N2)c1 (stereo not given),x,15.8µM*,u,10µM*,x,x
CCC(=O)N1CCc2cc(S(=O)(=O)NCCC(=O)Nc3ccc(OC)c(Cl)c3)ccc21,x,12.3%,-2.4%,5.9%,x,x
C/C(=N\NC(=O)c1ccncc1)c1ccc2ccccc2c1O,-13.6%[11 µM],u,-1.1%[11.4 µM],2µM*,1.1%[11.4 µM],x
Cc1nc2sc(C(c3cccs3)N3CCOCC3)c(O)n2n1 (stereo not given),0.0%,12.6µM*,u,u,0.4%,0.8
COC(=O)COc1ccccc1C(N)=O,x,x,x,x,x,-6.2
Cc1cccc(NS(=O)(=O)c2ccc3[nH]c4c(c3c2)CCCCCC4)c1,x,0.3%,u,u,x,x
Oc1c(Cl)cc(Cl)c2cccnc12,x,u,x,3.16µM*,x,x
O=C(Nc1ccccc1C(F)(F)F)c1cc2ccccn2n1,x,10µM*,3.0%,7.94µM*,x,x
Cc1c(Cl)cccc1NC(=O)c1cnc2sc(N3CCOCC3)nn2c1=O,x,-5.0%,-1.4%,-9.1%,x,x
CCOC(=O)CSc1nc2c(c(=O)n1-c1ccc(OC)cc1)SCC2,1.9%,1.26µM*,0.1%,1.26µM*,2.3%,-4.7
SMILES,Hsp90 Hop PPI,p53ts 32C kill,IkB signaling,p53ts 39C tox,FLuc inh,IMPase inh
CCCCCCCCCCCCCCCCCC(=O)NCCc1ccc(O)c(O)c1,x,13.3%,x,-9.5%,x,x
COc1ccc(NC(=O)c2sc3nc4c(cc3c2N)CCCCCC4)cc1OC,x,-17.0%,-0.1%,-26.8%,x,-0.8
Cc1nnc(NC(=O)CSCc2cc(=O)c3ccccc3[nH]2)s1,x,0.3%,0.1%,-27.4%,x,x
Cc1cccc(OC(=O)c2cc(-c3ccc4c(c3)OCCO4)on2)c1C,x,20µM*,0.5%,u,x,x
CC(C)Sc1ncc(Cl)c(C(=O)Nc2ccc(S(=O)(=O)N(C)c3ccccc3)cc2)n1,x,12.3%,u,-23.6%,x,x
Cc1ccc(C(=O)Nc2ccc3c(c2)ncn3C)cc1,-0.2%,u,6.1%,u,25.1µM*,10.7
COc1ccc2nc(Nc3nc(C)c(C(C)=O)s3)sc2c1,-0.4%,12.8%,u,u,15.8µM*,13.1
Cc1ccc(C(O)c2nc3ccccc3n2C(C)C)cc1 (stereo not given),-3.9%,7.0%,-4.2%,15.5%,1.1%,-4.0
Cc1cc(C)nc(Nc2ccc(N3CCCC3)cc2)n1,u,-21.4%,0.7%,-23.4%,u,31.9
Cn1c(C(=O)NCc2cccc(F)c2)cc2cc(S(=O)(=O)N3CCCCC3)ccc21,x,-2.2%,0.8%,u,x,x
CCOc1ccc(C2=CC(c3cccc(Br)c3)n3c(nc4ccccc43)N2)cc1Cl (stereo not given),x,-6.9%,6.4%,-18.1%,x,x
CSc1oc(-c2ccc(F)cc2)nc1S(=O)(=O)c1ccc(F)cc1,x,x,x,x,x,2.1
Cc1cccc2c1-c1sc(C(=O)NCCCN3CCN(c4cccc(Cl)c4)CC3)cc1CO2,x,-3.4%,1.5%,12.6µM*,x,x
COC(=O)c1ccc(N2C(=O)CC(SCCN)C2=O)cc1 (stereo not given),x,-29.8%,x,-17.6%,x,10.3
CCCCN(C)CC(O)Cn1cc(/C=C/C(=O)c2ccc(C)cc2)c2ccccc21 (stereo not given),x,u,u,15.8µM*,x,x
CC(/C=C/c1ccccc1)=N\NC(=O)c1ccncc1,x,x,x,x,x,7.5
Cc1cccc(C)c1OC[C@@H](N)C(C)C,-5.3%,-13.7%,-4.6%,-6.3%,-0.2%,1.3
CCOC(=O)C1=C(CN2CCN(c3ccccc3F)CC2)NC(=O)NC1c1ccc(OC)cc1 (stereo not given),x,-0.1%,x,x,x,x
Cc1c(C(=O)Nc2cccc(F)c2)oc2c1-c1nn(Cc3c(F)cccc3Cl)cc1CC2,x,-3.4%,1.2%,18.9%,x,x
CCS(=O)(=O)c1ncc(Cl)c(C(=O)Nc2ccc(S(=O)(=O)N(C)c3ccccc3)cc2)n1,x,u,u,3.16µM*,x,x
NNc1nncc2ccccc12,12.6µM*!,7.94µM*,4.0%[25.6 µM],10µM*,3.98µM*,0.4[20.6 µM]
CCCCCCS(=O)Cc1ccccc1 (stereo not given),-1.4%,5.8%,0.8%,7.2%,-0.3%,-3.6
COc1cc(C(=O)O[C@@H]2CC(C)=CC[C@@]3(C)CC[C@](O)(C(C)C)[C@H]23)ccc1O,-5.1%,x,0.6%[11.4 µM],x,1.9%[11.4 µM],x
CCCN1C(=O)C(O)(CC(=O)c2ccc(C(C)C)cc2)c2ccccc21 (stereo not given),x,2.1%,u,u,x,0.5
Cc1cc(C)n(CC(=O)N2c3ccccc3Sc3ccccc32)n1,x,x,x,x,0.9%[25.5 µM],7.0
CC(=O)Nc1c(C)nn(-c2ccccc2)c1N1CCC(C(=O)Nc2cccc(C(F)(F)F)c2)CC1,x,-3.7%,u,-17.0%,x,x
